Measurements from PubChem BioAssay (NCATS).
Inconclusive results are not listed. Activity calls are given as the source filed them. Unless noted, calls follow the shape of the dose curve; as a rule, active = well fitted curve in the direction sought with a large enough effect; inconclusive = small, poorly fitted or top-dose-only effect, or another doubt; inactive = no such curve, though single readings can be large; an effect the other way counts as inactive or inconclusive.

What was measured:
[1] = target: 3',5'-cyclic-AMP phosphodiesterase 4B (Homo sapiens) (UniProt Q07343); assay: qHTS Assay for Inhibitors of PDE-IV (AID 607; active = well fitted activation curve with a large enough effect in the main read-out, with a control signal flat, not every such curve was filed as active; also: % of control where 0% means no effect)
Procedure, shortened: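 ACTOne HEK293 cells carry a modified cAMP-gated CNG channel and express endogenous PDE4; plated 1000 cells/well, compounds up to 22.9 uM final. Membrane-potential dye fluorescence (ex 535/em 590) was read; parental cells received 10 uM forskolin + 100 uM RO 20-1724.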

[2] = target: Guanine nucleotide-binding protein G(i) subunit alpha-1 (Homo sapiens) (UniProt P63096); assay: qHTS Assay for Inhibitors of RGS12 GoLoco Motif Activity (Green Fluorophore) (AID 879);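 also: 0% = labeled peptide with Gαi1 and full inhibition = labeled peptide alone without protein; negative values mean loss of peptide binding seen as reduced polarization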
Procedure, shortened: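 Fluorescence polarization assay: 50 nM Gαi1 with 10 nM FITC-labeled RGS12 GoLoco peptide in 10 mM Tris pH 7.5, 150 mM NaCl, 0.1 mM GDP, 0.05% NP40, 10 min at room temperature with compound.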

[3] = Cellular Toxicity (caspase-3) HepG2 (AID 654);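 also: cells exposed to compound for 16 hours before reading; 0% = DMSO alone and 100% = caspase signal from 100 µM tamoxifen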
Procedure, shortened: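 HepG2 cells (1500/well) in complete medium were treated with compounds for 16 hr at 37 °C. Caspase-3/7 activity was then read as luminescence from peptide-aminoluciferin cleavage. AC50 came from Hill fits, normalized to DMSO and 100 uM tamoxifen.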

[4] = Cellular Toxicity (caspase-3) Jurkat (AID 655);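 also: cells exposed to compound for 16 h at 37 °C before reading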
Procedure, shortened: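 Luminescent Caspase-Glo 3/7 read-out (20 min, room temperature) after 16 h compound treatment at 37 C of 5000 Jurkat cells per well. AC50 derived by Hill-equation fitting, scaled between DMSO basal and 100 uM tamoxifen stimulation.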

[5] = Cellular Toxicity (caspase-3) HUV-EC-C (AID 656);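 also: 0% = DMSO basal and 100% = 100 µM tamoxifen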
Procedure, shortened: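 Luminescent Caspase-Glo 3/7 readout after 16 h, 37 °C compound exposure of HUV-EC-C endothelial cells, 1000 per well, complete medium. AC50 derived by Hill fitting, with DMSO as baseline and 100 uM tamoxifen as full activation.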

[6] = Cellular Toxicity (caspase-3) SHSY5Y (AID 657)
Procedure, shortened: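 Luminescent Caspase-Glo 3/7 read-out, 1 hr room temperature, follows 16 hours of compound treatment of SH-SY5Y cells at 37 °C. Normalization: DMSO basal, 10 uM staurosporine as 100%; AC50 values from Hill-equation concentration-response fits.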

[7] = Cellular Toxicity (caspase-3) BJ (AID 658);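 also: 0% = DMSO basal and 100% = 10 µM staurosporine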
Procedure, shortened: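 Readout: Caspase-Glo 3/7 luminescence increase in BJ cells after 16 hr treatment at 37 °C. Staurosporine and tamoxifen served as positive controls; AC50 values came from Hill modelling of data normalized to DMSO and 10 uM staurosporine.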

[8] = Cellular Toxicity (caspase-3) MRC-5 (AID 659); conditions: Potency: caspase-3 activation;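 also: 0% = DMSO basal and 100% = 10 µM staurosporine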
Procedure, shortened: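 Concentration-dependent caspase 3/7 activation is measured in human normal lung fibroblasts (MRC-5) following 16-hour treatment. AC50 values come from standard Hill-equation modeling of luminescence normalized to DMSO and 10 uM staurosporine.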

[9] = Cellular Toxicity (caspase-3) Mesangial (AID 660);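 also: cells exposed to compound for 16 h before the caspase read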
Procedure, shortened: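 Human renal glomerular mesangial cells (1000/well) were treated with compounds for 16 h at 37 °C in complete medium, then caspase 3/7 activity was read by Caspase-Glo luminescence. Data were normalized to DMSO and 100 uM tamoxifen; AC50 from Hill fits.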

[10] = Cellular Toxicity (caspase-3) SK-N-SH (AID 661); conditions: SK-N-SH caspase-3 activation, qHTS; caspase-3 activation: at 91.7 µM (top of the series), DMSO as zero, staurosporine as full;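 also: 0% = DMSO basal and 100% = 10 µM staurosporine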
Procedure, shortened: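 SK-N-SH human neuroblastoma cells (1500/well) were treated with compounds for 16 hr at 37 °C in complete medium; caspase 3/7 activity was read by Caspase-Glo luminescence. AC50 came from Hill fits of data normalized to DMSO and 10 uM staurosporine.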

[11] = Cellular Toxicity (caspase-3) H-4-II-E (AID 663);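 also: cells exposed to compound for 16 hr before readout; 0% = DMSO basal and 100% = 100 µM tamoxifen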
Procedure, shortened: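 Apoptosis induction is scored as increased luminescence from caspase 3/7 substrate cleavage in rat hepatoma H-4-II-E cells exposed to compound for 16 hr. Activity is scaled between DMSO and 100 uM tamoxifen.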

[12] = Cellular Toxicity (caspase-3) N2a (AID 665);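 also: compound exposure lasted 16 h at 37 °C before readout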
Procedure, shortened: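 Mouse N2a neuroblastoma cells (1500/well) were treated with compounds for 16 h at 37 °C, then caspase-3/7 activity was read by Caspase-Glo luminescence after 1 h at room temperature. Data were normalized to DMSO and 10 uM staurosporine; AC50 from Hill fits.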

[13] = Cellular Toxicity (caspase-3) NIH 3T3 (AID 666);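 also: caspase signal read after 16 h compound exposure; 0% = DMSO basal and 100% = 100 µM tamoxifen stimulation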
Procedure, shortened: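 Mouse NIH 3T3 fibroblasts (1000 cells/well) were treated with compound for 16 hr at 37°C in complete medium; caspase-3/7 activity was read by Caspase-Glo luminescence. Normalized to DMSO and 100 uM tamoxifen; AC50 from Hill fits.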

[14] = Cellular Toxicity (caspase-3) Renal Proximal Tubule (AID 667);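 also: cells exposed to compound for 16 hours at 37 °C before detection; 0% = DMSO basal and 100% = 10 µM staurosporine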
Procedure, shortened: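 Caspase 3/7 activation measured by luminescent aminoluciferin release in primary rat proximal tubule cells after 16 hr compound exposure at 37 °C. AC50 from Hill-fitted concentration-response, scaled between DMSO and 10 uM staurosporine.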

[15] = target: Cytochrome P450 2C9 (Homo sapiens) (UniProt P11712); assay: qHTS Assay for Inhibitors and Substrates of Cytochrome P450 2C9 (AID 883); also: % is scaled to controls: 0 for no effect and ±100 for the full control effect; nearly all actives have a fitted effect of over 60% in size
Procedure, shortened: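 Turnover of Luciferin-H (100uM, KM) by 10nM human CYP2C9 was measured over 60 min at 37C with NADPH regeneration; inhibitors and some substrates reduce luminescence. Data normalized to sulphaphenazole 57uM.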

[16] = target: Cytochrome P450 2D6 (Homo sapiens) (UniProt P10635); assay: qHTS Assay for Inhibitors and Substrates of Cytochrome P450 2D6 (AID 891);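 also: luciferin methyl ether substrate demethylated by CYP2D6 with NADPH regeneration; % is scaled to controls: 0 for no effect and ±100 for the full control effect; nearly all actives have a fitted effect of over 60% in size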
Procedure, shortened: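 Human CYP2D6 (5 nM) with 30 uM Luciferin-ME EGE (at Km) in 100 mM KPO4, compound preincubated 10 min, then NADPH regeneration system for 60 min at room temperature. Luciferin read by luminescence; normalized to 1.43 uM quinidine.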

[17] = target: Cytochrome P450 2C19 (Homo sapiens) (UniProt P33261); assay: qHTS Assay for Inhibitors and Substrates of Cytochrome P450 2C19 (AID 899); also: % is scaled to controls: 0 for no effect and ±100 for the full control effect; nearly all actives have a fitted effect of over 60% in size
Procedure, shortened: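 Reactions contain 5nM enzyme, 10uM Luciferin-H EGE (KM) and 50mM KPO4; compound preincubates 10 min at 37C, NADPH regeneration starts turnover for 60 min. Luminescence after detection reagent gives activity.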

[18] = Confirmation and Secondary Assay for Modulators of Hemoglobin Beta Chain Splicing at IVS2 654 locus (AID 910);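 also: HeLa cells stably carrying EGFP split by mutant beta-globin IVS2-654 intron; per-well total GFP intensity by laser scanning cytometry after 2-day treatment; % of control where 0% means no effect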
Procedure, shortened: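 Readout: per-well total peak green fluorescence (488 nm ex, 500–520 nm em) from objects 5–250 µm, reflecting correct splicing of an EGFP-654 reporter. Compounds were applied for 2 days at 37 °C to overnight-plated HeLa EGFP-654 cells; controls were DMSO and 500 nM IVS2-654 PNA.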

Sequence of Guanine nucleotide-binding protein G(i) subunit alpha-1 (Homo sapiens) (P63096 whole entry, looked up): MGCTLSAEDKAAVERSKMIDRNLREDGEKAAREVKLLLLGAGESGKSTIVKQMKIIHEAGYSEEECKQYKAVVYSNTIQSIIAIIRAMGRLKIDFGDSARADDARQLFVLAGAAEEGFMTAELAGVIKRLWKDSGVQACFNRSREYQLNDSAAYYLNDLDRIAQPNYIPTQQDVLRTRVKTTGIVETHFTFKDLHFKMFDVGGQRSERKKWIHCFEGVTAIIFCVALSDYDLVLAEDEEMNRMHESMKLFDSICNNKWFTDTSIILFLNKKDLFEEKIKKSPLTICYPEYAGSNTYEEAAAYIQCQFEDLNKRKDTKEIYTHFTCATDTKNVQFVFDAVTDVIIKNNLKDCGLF
Sequence of 3',5'-cyclic-AMP phosphodiesterase 4B (Homo sapiens) (Q07343 whole entry, looked up): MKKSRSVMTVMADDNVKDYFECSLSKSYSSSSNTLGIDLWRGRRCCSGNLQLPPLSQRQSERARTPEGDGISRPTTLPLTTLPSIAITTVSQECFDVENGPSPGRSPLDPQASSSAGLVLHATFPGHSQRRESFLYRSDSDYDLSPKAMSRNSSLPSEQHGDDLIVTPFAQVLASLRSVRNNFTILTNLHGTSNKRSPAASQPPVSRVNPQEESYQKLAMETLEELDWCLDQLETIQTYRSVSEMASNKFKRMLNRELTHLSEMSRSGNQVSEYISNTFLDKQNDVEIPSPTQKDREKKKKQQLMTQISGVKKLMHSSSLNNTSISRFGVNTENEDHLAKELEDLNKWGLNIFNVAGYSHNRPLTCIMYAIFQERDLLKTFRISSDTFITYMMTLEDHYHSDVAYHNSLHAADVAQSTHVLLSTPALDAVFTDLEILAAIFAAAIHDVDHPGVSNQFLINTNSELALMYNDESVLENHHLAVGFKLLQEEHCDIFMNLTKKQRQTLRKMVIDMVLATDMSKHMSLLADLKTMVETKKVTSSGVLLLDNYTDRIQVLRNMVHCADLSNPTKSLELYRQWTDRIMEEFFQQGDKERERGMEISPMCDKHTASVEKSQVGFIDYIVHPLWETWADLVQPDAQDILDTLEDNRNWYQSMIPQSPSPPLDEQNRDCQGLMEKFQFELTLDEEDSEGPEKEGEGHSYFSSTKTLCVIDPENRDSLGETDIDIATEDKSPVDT
Sequence of Cytochrome P450 2C19 (Homo sapiens) (P33261 whole entry, looked up): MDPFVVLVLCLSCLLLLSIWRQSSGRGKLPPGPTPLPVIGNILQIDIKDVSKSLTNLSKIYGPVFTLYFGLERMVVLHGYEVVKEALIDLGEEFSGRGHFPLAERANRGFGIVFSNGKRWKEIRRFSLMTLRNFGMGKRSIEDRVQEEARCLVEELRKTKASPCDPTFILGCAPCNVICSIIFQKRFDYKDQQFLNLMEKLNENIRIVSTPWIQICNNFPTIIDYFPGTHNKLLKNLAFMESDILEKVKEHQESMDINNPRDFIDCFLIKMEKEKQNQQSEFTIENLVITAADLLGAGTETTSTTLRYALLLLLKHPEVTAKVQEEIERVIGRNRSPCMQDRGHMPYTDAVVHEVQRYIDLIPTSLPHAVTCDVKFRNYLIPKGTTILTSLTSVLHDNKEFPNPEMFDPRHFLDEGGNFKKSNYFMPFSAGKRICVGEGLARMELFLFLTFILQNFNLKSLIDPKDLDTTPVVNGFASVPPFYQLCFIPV
Sequence of Cytochrome P450 2D6 (Homo sapiens) (P10635 whole entry, looked up): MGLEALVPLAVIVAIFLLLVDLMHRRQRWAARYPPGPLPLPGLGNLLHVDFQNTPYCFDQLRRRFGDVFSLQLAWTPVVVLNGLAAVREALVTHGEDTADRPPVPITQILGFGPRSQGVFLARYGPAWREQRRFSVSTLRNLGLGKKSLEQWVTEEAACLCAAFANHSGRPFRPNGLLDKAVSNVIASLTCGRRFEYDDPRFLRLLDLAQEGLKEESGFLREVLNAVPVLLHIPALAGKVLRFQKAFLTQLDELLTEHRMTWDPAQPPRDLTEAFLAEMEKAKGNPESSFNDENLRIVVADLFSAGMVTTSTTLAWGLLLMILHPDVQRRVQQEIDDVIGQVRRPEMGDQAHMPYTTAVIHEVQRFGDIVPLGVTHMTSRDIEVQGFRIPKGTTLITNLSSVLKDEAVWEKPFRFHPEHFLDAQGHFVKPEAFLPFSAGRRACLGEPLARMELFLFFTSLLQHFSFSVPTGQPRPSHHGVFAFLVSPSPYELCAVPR
Sequence of Cytochrome P450 2C9 (Homo sapiens) (P11712 whole entry, looked up): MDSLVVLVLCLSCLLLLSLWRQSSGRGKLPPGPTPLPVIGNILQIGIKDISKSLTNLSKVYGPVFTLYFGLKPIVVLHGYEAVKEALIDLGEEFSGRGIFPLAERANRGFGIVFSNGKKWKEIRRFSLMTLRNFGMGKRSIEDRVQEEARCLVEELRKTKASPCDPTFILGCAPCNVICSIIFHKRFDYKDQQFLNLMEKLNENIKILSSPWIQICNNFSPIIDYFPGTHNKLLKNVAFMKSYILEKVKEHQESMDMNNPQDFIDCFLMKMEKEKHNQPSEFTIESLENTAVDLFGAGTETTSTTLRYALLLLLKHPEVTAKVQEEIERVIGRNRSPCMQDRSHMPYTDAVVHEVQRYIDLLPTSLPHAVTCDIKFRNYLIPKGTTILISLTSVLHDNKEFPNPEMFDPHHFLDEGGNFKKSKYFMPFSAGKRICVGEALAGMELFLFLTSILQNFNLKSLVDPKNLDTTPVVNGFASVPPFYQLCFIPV

CCN1CCC[C@H]1CNC(=O)c1c(O)c(Cl)cc(Cl)c1OC
inactive: Potency [1]

CN(C)C(=O)Oc1ccc[n+](C)c1
inactive: Potency [1] | Potency [2]

CN=C(NC#N)NCCSCc1nc[nH]c1C
inactive: Potency [1] | outcome [3] | Potency [4] | outcome [5] | outcome [6] | outcome [7] | Potency [8] | outcome [9] | caspase-3 activation [10] -1.11% | outcome [11] | outcome [12] | outcome [13] | outcome [14] | Potency [2] | Potency [15] | Potency [16] | Potency [17] | outcome [18]

CN(C)CCCN1c2ccccc2Sc2ccccc21
inactive: Potency [1] | Potency [2]

C[N+](C)(C)CCCCCCCCCC[N+](C)(C)C
inactive: Potency [1] | Potency [2]

CCCCNC(=O)NS(=O)(=O)c1ccc(C)cc1
inactive: Potency [1] | outcome [3] | Potency [4] | outcome [5] | outcome [6] | outcome [7] | Potency [8] | outcome [9] | caspase-3 activation [10] -0.361% | outcome [11] | outcome [12] | outcome [13] | outcome [14] | Potency [2] | Potency [16] | Potency [17]

CNCCCN1c2ccccc2CCc2ccccc21
inactive: Potency [1] | Potency [2]

Nc1nc(N)c2nc(-c3ccccc3)c(N)nc2n1
inactive: Potency [1] | outcome [5] | outcome [6] | outcome [9] | outcome [11] | outcome [12] | outcome [13] | outcome [14] | Potency [2]

COc1cc(Cc2cnc(N)nc2N)cc(OC)c1OC
inactive: Potency [1] | outcome [3] | Potency [4] | outcome [5] | outcome [6] | outcome [7] | Potency [8] | outcome [9] | caspase-3 activation [10] 0.291% | outcome [11] | outcome [12] | outcome [13] | outcome [14] | Potency [2] | outcome [18]

COC(=O)[C@@H](N)Cc1ccc(O)c(O)c1
inactive: Potency [1] | Potency [2]

Cc1ccc(S(=O)(=O)NC(=O)NN2CCCCCC2)cc1
inactive: Potency [1] | Potency [2]

O=C1CC2(CCCC2)CC(=O)N1CCCCN1CCN(c2ncccn2)CC1
inactive: Potency [1] | Potency [2]
